Activity calls are given as the source filed them.
Tests used:
[1] = tested on: Plasmodium falciparum Sir2 (PF13_0152, Sir2A); assay: pfSir2 binders on small-molecule microarrays, primary screen, biochemical, small-molecule microarray, 635 nm fluorescence (AID 1098); details: small-molecule microarray binding, fluorescence 635 nm; higher = more signal;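 note: score merges spot fluorescence intensity with its signal-to-noise ratio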
[2] = small-molecule microarray binders of probe aDKK1, primary screen, biochemical, biotinylated probe, 635/667 nm fluorescence (AID 1099); details: higher = more signal;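 note: score merges 667nm spot fluorescence with signal to noise across triplicate slides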
[3] = small-molecule microarray binders of probe aCHRDL2, primary screen, biochemical, biotinylated probe, 635/667 nm fluorescence (AID 1100); details: higher = more signal
[4] = splicing luciferase reporter signal modulators, primary screen, spliceosome inhibition project, cell-based, HEK293, splice +/- reporter (AID 1101); details: luminescence, 24 h, higher = more signal, called active from +8 up or from −8 down;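 note: HEK293 cells carrying a splicing-competent luciferase reporter gene; test concentration not given here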
[5] = target: Fibroblast growth factor 10 (Homo sapiens) (UniProt O15520); assay: FGF10 binders on small-molecule microarrays, primary screen, biochemical, small-molecule microarray, 635 nm fluorescence (AID 1102); details: FGF10 binding, fluorescence 635 nm, higher = more signal
Chain of Fibroblast growth factor 10 (Homo sapiens) (O15520 whole entry, looked up): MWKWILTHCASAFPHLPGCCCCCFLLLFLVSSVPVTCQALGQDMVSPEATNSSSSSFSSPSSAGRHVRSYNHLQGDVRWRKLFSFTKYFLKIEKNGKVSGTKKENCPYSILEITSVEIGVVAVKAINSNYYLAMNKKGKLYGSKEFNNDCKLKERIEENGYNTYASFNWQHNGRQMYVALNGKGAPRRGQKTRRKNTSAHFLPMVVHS

[6] = tested on: glycogen synthase kinase-3 (GSK3A per assay name; protocol says GSK3B); assay: GSK3 binders on small-molecule microarrays, primary screen, biochemical, small-molecule microarray, 635 nm fluorescence, GSK3A (AID 1103); details: small-molecule microarray binding, fluorescence 635 nm; higher = more signal; note: the record names both GSK3A and GSK3B
[7] = target: Epidermal growth factor receptor (Homo sapiens) (UniProt P00533); assay: EGFR binders on small-molecule microarrays, primary screen, biochemical, small-molecule microarray, 635 nm fluorescence (AID 1104); details: EGFR binding, higher = more signal;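 note: score merges 667 nm emission intensity with spot signal to noise over triplicate slides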
Chain of Epidermal growth factor receptor (Homo sapiens) (P00533 whole entry, looked up): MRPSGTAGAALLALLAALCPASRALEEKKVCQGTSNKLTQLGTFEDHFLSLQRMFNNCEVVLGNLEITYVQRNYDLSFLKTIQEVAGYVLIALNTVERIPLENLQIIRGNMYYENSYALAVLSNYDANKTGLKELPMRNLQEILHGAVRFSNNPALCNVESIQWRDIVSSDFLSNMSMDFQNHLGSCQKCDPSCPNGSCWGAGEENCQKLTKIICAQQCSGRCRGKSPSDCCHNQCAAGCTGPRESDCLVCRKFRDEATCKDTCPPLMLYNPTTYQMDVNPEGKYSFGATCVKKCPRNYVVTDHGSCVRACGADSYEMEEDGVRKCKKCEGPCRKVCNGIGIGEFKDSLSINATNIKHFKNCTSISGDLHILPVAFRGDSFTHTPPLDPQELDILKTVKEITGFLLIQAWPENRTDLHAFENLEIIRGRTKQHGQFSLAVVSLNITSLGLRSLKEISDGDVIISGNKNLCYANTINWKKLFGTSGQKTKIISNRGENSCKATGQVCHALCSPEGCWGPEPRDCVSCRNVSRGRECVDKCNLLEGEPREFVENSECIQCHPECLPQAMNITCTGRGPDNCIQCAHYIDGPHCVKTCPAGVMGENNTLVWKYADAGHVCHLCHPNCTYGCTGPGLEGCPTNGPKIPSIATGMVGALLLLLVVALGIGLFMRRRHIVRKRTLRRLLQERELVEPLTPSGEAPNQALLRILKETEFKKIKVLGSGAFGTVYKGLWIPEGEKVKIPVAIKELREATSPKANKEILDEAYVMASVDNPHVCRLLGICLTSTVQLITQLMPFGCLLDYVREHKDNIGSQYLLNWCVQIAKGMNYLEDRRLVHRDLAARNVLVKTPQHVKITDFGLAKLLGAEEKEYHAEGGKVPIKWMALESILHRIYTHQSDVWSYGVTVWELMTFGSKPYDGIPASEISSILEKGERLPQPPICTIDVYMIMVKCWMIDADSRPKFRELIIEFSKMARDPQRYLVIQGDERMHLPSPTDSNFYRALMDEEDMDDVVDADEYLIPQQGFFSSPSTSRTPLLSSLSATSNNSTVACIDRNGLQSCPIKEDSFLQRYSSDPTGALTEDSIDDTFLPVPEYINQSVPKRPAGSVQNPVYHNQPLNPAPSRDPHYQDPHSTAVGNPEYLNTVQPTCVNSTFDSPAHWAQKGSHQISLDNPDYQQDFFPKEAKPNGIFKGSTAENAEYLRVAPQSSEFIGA

[8] = target: Follistatin-related protein 3 (Homo sapiens) (UniProt O95633); assay: FSTL3 binders on small-molecule microarrays, primary screen, biochemical, small-molecule microarray, 635 nm fluorescence (AID 1105); details: FSTL3 binding, higher = more signal;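 note: score merges emission near 667 nm and signal to noise per printed spot across three slides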
Chain of Follistatin-related protein 3 (Homo sapiens) (O95633 whole entry, looked up): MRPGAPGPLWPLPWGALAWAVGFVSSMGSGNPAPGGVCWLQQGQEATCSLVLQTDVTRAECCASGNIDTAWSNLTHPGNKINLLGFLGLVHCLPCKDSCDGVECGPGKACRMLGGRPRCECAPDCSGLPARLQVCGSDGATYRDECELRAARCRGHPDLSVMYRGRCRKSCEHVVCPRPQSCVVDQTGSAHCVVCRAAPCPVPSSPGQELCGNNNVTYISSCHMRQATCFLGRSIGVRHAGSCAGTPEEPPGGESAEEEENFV

[9] = target: Dickkopf-related protein 1 (Homo sapiens) (UniProt O94907); assay: DKK1 binders on small-molecule microarrays, primary screen, biochemical, small-molecule microarray, 635 nm fluorescence scan (AID 1106); details: DKK1 binding, higher = more signal;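 note: score merges emission near 667 nm with signal to noise over three replicate slides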
Chain of Dickkopf-related protein 1 (Homo sapiens) (O94907 whole entry, looked up): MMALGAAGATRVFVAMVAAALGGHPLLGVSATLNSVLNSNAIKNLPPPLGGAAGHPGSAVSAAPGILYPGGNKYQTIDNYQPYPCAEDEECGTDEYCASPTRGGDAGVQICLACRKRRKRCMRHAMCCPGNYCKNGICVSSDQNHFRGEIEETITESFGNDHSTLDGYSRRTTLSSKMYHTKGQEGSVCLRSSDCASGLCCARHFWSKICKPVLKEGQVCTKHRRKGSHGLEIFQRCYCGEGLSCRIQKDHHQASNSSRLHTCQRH

[10] = tested on: Inhibin beta A chain (activin A); assay: INHBA (activin A) binders on microarrays, primary screen, biochemical, small-molecule microarray, 635 nm fluorescence scan (AID 1107); details: small-molecule microarray binding, higher = more signal;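 note: mouse activin A protein probed at 4.33 µg/mL on printed slides; score merges bound-protein fluorescence near 667 nm with spot signal-to-noise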
[11] = tested on: Human papillomavirus type 1a protein E7 (residues 44-93); assay: HPV1a E7 fragment binders on microarrays, primary screen, biochemical, small-molecule microarray, residues 44-93, 635 nm fluorescence (AID 1108); details: small-molecule microarray binding, fluorescence 635 nm; higher = more signal;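 note: E7 fragment applied at 1 µg/mL in TBST for 1 h at 4 C; score combines spot fluorescence with its signal to noise ratio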
[12] = modulators of HCV replicon luciferase signal, primary screen, HCV replication inhibitor project, Huh7 cells, luciferase reporter (AID 1109); details: 48 h, higher = more signal;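 note: huh7 hepatoma cells harbouring a luciferase neomycin HCV replicon reporter; luciferase luminescence as measure of HCV replicon replication; test concentration not given here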
[13] = target: Left-right determination factor 2 (Homo sapiens) (UniProt O00292); assay: LEFTY2 binders on small-molecule microarrays, primary screen, biochemical, small-molecule microarray, 635 nm fluorescence scan (AID 1110); details: LEFTY2 binding, higher = more signal
Chain of Left-right determination factor 2 (Homo sapiens) (O00292 whole entry, looked up): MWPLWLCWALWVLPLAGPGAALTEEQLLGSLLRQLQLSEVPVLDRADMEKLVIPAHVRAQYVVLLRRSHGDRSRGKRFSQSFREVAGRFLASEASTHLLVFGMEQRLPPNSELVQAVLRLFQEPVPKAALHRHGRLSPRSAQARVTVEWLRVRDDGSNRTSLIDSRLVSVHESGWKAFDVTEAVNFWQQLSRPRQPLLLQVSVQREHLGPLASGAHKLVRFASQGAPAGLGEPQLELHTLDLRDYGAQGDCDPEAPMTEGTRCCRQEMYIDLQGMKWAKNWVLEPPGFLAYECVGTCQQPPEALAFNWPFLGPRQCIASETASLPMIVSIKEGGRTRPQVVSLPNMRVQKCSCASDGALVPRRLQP

[14] = target: Calmodulin-1 (Homo sapiens) (UniProt P0DP23); assay: CALM1 binders on microarrays, EGTA buffer, profiling panel, biochemical, small-molecule microarray, Cy5-labelled CALM1 (AID 1111); details: Cy5-CALM1 binding fluorescence, higher = more signal;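 note: labelled calmodulin applied in Tris saline Tween buffer holding calcium plus EGTA and DTT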
[15] = target: Calmodulin-1 (Homo sapiens) (UniProt P0DP23); assay: calcium-bound CALM1 binders on microarrays, profiling panel, artefact control for SMM control-protein annotation, biochemical, small-molecule microarray, Cy5-labelled CALM1, plus calcium (AID 1112); details: Cy5-CALM1 binding fluorescence, higher = more signal;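 note: score merges spot fluorescence with signal to noise from triplicate slides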
[16] = small-molecule microarray binders of probe aWnt5a, primary screen, biochemical, biotinylated probe, 635/667 nm fluorescence (AID 1113); details: higher = more signal;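 note: score merges 667 nm fluorescence intensity with signal-to-noise per printed feature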
[17] = small-molecule microarray binders of probe aShh, primary screen, biochemical, biotinylated probe, 635/667 nm fluorescence (AID 1114); details: higher = more signal;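 note: probe is biotin-labelled aShh protein from a stem cell growth factor screen; measures binding of labelled protein to compounds printed on the slide; score merges feature fluorescence at 667 nm with signal-to-noise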
[18] = small-molecule microarray binders of probe aNog, primary screen, biochemical, biotinylated probe, 635/667 nm fluorescence (AID 1115); details: higher = more signal;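 note: probe is biotinylated aNog protein used at 0.15 µg/mL for 1 h at 4 C; z-score combines 667 nm fluorescence of each spot with its signal to noise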
[19] = target: Torsin-1A-interacting protein 1 (Homo sapiens) (UniProt Q5JTV8); assay: LAP1 binders from COS7 cell lysate, primary screen, small-molecule microarray, 635/667 nm fluorescence (AID 1116); details: COS7-hLAP1 lysate binding, 635 nm fluorescence, higher = more signal
Chain of Torsin-1A-interacting protein 1 (Homo sapiens) (Q5JTV8 whole entry, looked up): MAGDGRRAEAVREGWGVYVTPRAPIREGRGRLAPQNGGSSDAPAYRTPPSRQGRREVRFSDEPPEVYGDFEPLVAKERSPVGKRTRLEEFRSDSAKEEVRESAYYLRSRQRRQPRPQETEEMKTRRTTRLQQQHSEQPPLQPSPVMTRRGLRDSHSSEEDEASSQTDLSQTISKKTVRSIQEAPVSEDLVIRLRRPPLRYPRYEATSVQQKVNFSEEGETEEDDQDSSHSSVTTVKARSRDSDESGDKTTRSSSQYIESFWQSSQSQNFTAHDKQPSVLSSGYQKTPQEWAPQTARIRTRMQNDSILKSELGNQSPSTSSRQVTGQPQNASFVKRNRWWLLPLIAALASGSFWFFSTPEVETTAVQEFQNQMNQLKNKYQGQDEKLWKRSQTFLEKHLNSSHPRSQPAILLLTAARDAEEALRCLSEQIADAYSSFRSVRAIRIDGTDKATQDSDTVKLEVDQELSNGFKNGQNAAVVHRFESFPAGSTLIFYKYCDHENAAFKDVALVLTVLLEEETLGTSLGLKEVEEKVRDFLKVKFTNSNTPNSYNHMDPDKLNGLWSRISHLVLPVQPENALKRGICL

[20] = target: Alpha-bungarotoxin (Bungarus multicinctus) (UniProt P60615); assay: alpha-bungarotoxin binders on microarray, profiling panel, artefact control for SMM control protein annotation, biochemical, small-molecule microarray, Alexa647 label, 635/667 nm fluorescence (AID 1117); details: alpha-BTX-A647 binding fluorescence, higher = more signal
Chain of Alpha-bungarotoxin (Bungarus multicinctus) (P60615 whole entry, looked up): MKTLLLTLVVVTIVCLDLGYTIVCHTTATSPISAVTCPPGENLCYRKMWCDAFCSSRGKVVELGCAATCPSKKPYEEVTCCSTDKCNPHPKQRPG

| Compound | composite z-score [1] | composite z-score [2] | composite z-score [3] | z-score [4] | composite z-score [5] | composite z-score [6] | composite z-score [7] | composite z-score [8] | composite z-score [9] | composite z-score [10] | composite z-score [11] | z-score [12] | composite z-score [13] | composite z-score [14] | composite z-score [15] | composite z-score [16] | composite z-score [17] | composite z-score [18] | composite z-score [19] | composite z-score [20] |
| --- | --- | --- | --- | --- | --- | --- | --- | --- | --- | --- | --- | --- | --- | --- | --- | --- | --- | --- | --- | --- |
| CO[C@H]1COC(=O)CC=C[C@@H](C)[C@H](OC)COC(=O)[C@@H]2CCCN2C(=O)CC=C[C@@H]1C | 0.686 | -0.382 | -1.14 | 0.308 (inactive) | 0.892 | 0.78 | 1.13 | 1.49 | 1.16 | 1.13 | -0.298 | 0.443 | 1.32 | -1.02 | -1.82 | -0.0819 | -0.138 | -0.748 | 0.159 | -0.41 |
| COC(=O)CC=C[C@@H](C)[C@@H](C=NO[C@@H](C)c1cn([C@H](CO)Cc2ccccc2)nn1)NS(=O)(=O)c1ccc(C)cc1 | 1.18 | -0.0838 | -0.668 | -0.83 (inactive) | 0.582 | 0.252 | 0.519 | 0.449 | 0.47 | 0.408 | -0.0476 | -0.858 | 0.739 | -0.598 | -0.531 | 0.0077 | -0.0977 | 0.143 | 0.258 | -0.331 |
| COc1cccc([C@H]2Oc3ccc(OC)cc3C(=NO[C@@H](C)c3cn([C@H](CO)Cc4ccccc4)nn3)[C@@H]2O)c1 | 0.482 | -0.268 | -0.303 | -0.0241 (inactive) | 0.167 | -0.58 | -0.0558 | -0.201 | 0.113 | 0.176 | -0.429 | -0.727 | -0.36 | 0.465 | -0.0011 | -0.0836 | 0.0121 | 0.0918 | -0.0881 | -0.417 |
| COC(=O)[C@H]1[C@@H](O)[C@@]2(O)c3ccccc3O[C@@]2(c2ccccc2)[C@@H]1c1ccccc1 | -0.125 | -0.12 | -0.535 | 0.217 (inactive) | 0.0746 | -0.0393 | 0.396 | -0.134 | 0.384 | -0.011 | -0.673 | -0.1 | 0.401 | -0.449 | -0.336 | -0.156 | 0.0815 | -0.136 | 0.096 | -0.516 |
| CC(=O)Nc1ccc([C@@H]2N[C@H](C(=O)O)CC[C@H]2C)cc1 | 0.136 | -0.108 | -0.401 | 0.303 (inactive) | 0.32 | 0.461 | 0.546 | 0.409 | 0.444 | 0.133 | -0.0931 | 1.1 | 0.523 | -0.105 | -0.635 | -0.0203 | -0.226 | -0.213 | 0.14 | 0.273 |
| COC(=O)CC=C[C@@H](C)[C@@H](C=NOCC[C@@H]1C=C[C@H](OC(C)=O)[C@@H](COC(C)=O)O1)OC | 0.381 | -0.0928 | -0.546 | 1.21 (inactive) | 0.933 | 0.328 | 0.498 | 0.651 | 0.556 | -0.3 | 0.107 | -0.488 | 0.589 | -1 | -1.78 | -0.0346 | 0.284 | -0.205 | 0.473 | -0.484 |
| CC(C)CON=C1C[C@@H](O)[C@@H](O)[C@@H]2[C@@H]3C(=O)N(C4CCCCC4)C(=O)[C@@H]3CC[C@H]12 | 0.209 | 0.0948 | -0.106 | 0.00397 (inactive) | 0.74 | 0.842 | 0.362 | 0.611 | 0.544 | -0.312 | 1.2 | 0.0073 | 0.999 | 1.27 | -0.0361 | -0.0731 | -0.16 | 0.447 | 0.792 | 1.13 |
| COC(=O)CC=C[C@@H](C)[C@@H](C=NO[C@@H](C)c1cc(-c2c(C)cc(C)cc2C)no1)NS(=O)(=O)c1ccc(C)cc1 | -0.775 | 0.437 | 0.969 | -1.4 (inactive) | -1.93 | -1.46 | -1.16 | -1.83 | -2.26 | 0.178 | -0.707 | -1.6 | -1.36 | -0.3 | 0.573 | -0.202 | -0.138 | 0.0011 | -0.436 | -0.744 |
| CO[C@@H]1C=CCC(=O)N[C@@H](C)C(=O)OC[C@@H](OC)[C@H](C)CCCC(=O)OC[C@H]1C | 1.55 | -0.352 | -1.05 | -0.646 (inactive) | 0.473 | 0.0516 | 1.08 | 1.22 | 1.64 | 1.23 | -2.89 | -1.41 | 1.41 | -1.23 | -2.04 | -0.0694 | -0.206 | -0.345 | 0.95 | -0.11 |
| CC(C)=NO[C@H](C)c1cn([C@H](CO)Cc2ccccc2)nn1 | 0.618 | -0.309 | -0.113 | 1 (inactive) | 0.443 | -0.122 | 0.17 | -0.275 | 0.291 | 0.576 | 0.216 | -0.463 | 0.13 | 0.0595 | -0.0004 | 0.0438 | 0.0121 | 0.145 | -0.197 | -0.0691 |
| COC(=O)[C@@H]1CC[C@H](C)[C@@H](c2ccc(C)cc2)N1C(=O)c1ccc(C=NO[C@H](C)c2cn([C@@H]3COC[C@H]3O)nn2)cc1 | 0.266 | -0.132 | -0.369 | 0.0134 (inactive) | 0.718 | 0.891 | 0.67 | 0.66 | 0.831 | -1.14 | 1.33 | -1.06 | 0.635 | 0.0264 | -0.361 | -0.152 | 0.0141 | -0.0065 | 0.581 | -0.0105 |
